{"source": "PubChem BioAssay (NCI)", "note": "The panel holds about 83,000 compounds, 20% with a hit somewhere; the sample as a whole holds those more often.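 The test compound was applied at a single concentration to cells in 96-well plates for 48 hours, and percent growth was recorded.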 Values without a mark were called inactive. Activity calls are given as the source filed them. How the source made its calls: active means growth percent below 10; inactive means the rest.", "data": [{"test_system": "HL-60(TB) leukemia", "experiment": "NCI-60 one-dose screen, 48 h (100 = growth as untreated, 0 = no growth, -100 = all killed)", "conditions": "10 µM unless noted", "values": [{"molecule": "COc1nc2c(c(=O)n1C)CN(c1ccccc1)C(=O)C(C)N2", "note": "(centres undefined)", "growth": "94%"}, {"molecule": "CC(C)/C=N/NC(N)=S", "growth": "104%"}, {"molecule": "Oc1[nH]c2ccccc2c1/C=c1/ccc2c(c1)N=C(c1cc(F)cc(F)c1)N=2", "growth": "54.2%"}, {"molecule": "C[C@H](C(=O)N(CCc1ccc(Cl)c(Cl)c1)Cc1cncs1)[C@@H]1CC[C@H](C[C@H](C)n2cc(CN3CCC(c4ccc(Cl)cc4)CC3)nn2)O1", "growth": "-71.2% (active)"}, {"molecule": "COc1ccc2nccc(Cl)c2c1", "growth": "103%"}, {"molecule": "O=C(Nc1cc(Br)ccn1)c1cc2cc(Nc3nc(-c4ccccc4)nc4ccccc34)ccc2oc1=O", "growth": "87.3%"}, {"molecule": "Cc1ccc2c(NCCCN(C)C)c3c(C)nn(C)c3nc2c1", "growth": "32.4%"}, {"molecule": "COc1ccc(-c2ccc(-c3ccc(C(=N)N)cn3)s2)cc1OC", "growth": "94.9%"}, {"molecule": "CC(=O)CCC(=O)OCc1cc(=O)c(O)co1", "growth": "95%"}, {"molecule": "COc1cc2oc(-c3cccc(NC(=O)Nc4ccc5c(c4)OCO5)c3)cc(=O)c2c(OC)c1OC", "growth": "56.8%"}, {"molecule": "CCOC(=O)C(Cc1ccccc1)n1c(O)c(/C=N/c2ncc(Cc3ccc(Cl)cc3Cl)s2)sc1=S", "note": "(centres undefined)", "growth": "-35.2% (active)"}, {"molecule": "O=C1N(Cc2ccccc2Cl)c2ccccc2C12NN=C(c1ccccc1)S2", "note": "(centres undefined)", "growth": "58.5%"}, {"molecule": "C[C@@]1(CO)[C@H](O)CC[C@@]2(C)[C@H]1CC[C@H]1C[C@@H]3C[C@@]12CC[C@@]3(O)COC(=O)CN", "growth": "3.18% (active)"}, {"molecule": "C=C1C(=O)O[C@H]2[C@H]1CC/C(CNC(=O)/C=C/c1cccc(OC)c1)=C\\CC[C@@]1(C)O[C@@H]21", "growth": "-35.4% (active)"}]}]}
